# The list is not random: actives were taken first. Their share in the collection is about 9.9%.
# HPGD block: qHTS Assay for Inhibitors of HPGD (15-Hydroxyprostaglandin Dehydrogenase). 15-hydroxyprostaglandin dehydrogenase [NAD(+)] (Homo sapiens), P15428. purified HPGD, NADH fluorescence kinetic, PGE2 substrate. Potency, µM, hits mostly inhibitors. 4.3% of 150,000 active. AID 894, 2007
# Target sequence (P15428 whole entry, looked up): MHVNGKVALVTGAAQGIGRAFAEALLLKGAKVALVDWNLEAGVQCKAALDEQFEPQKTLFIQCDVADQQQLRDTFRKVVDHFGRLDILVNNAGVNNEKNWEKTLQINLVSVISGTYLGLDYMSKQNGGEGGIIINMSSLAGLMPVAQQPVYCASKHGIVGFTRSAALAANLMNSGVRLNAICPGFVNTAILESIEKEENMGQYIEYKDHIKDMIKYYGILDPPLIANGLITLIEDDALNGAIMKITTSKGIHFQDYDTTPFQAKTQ
#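 20 nM HPGD preincubated 15 min at room temperature with compound in 50 mM Tris-HCl pH 8, 0.01% Tween 20. Started with 1 mM NAD+ and 30 uM prostaglandin E2; NADH fluorescence (360/450 nm) read 5 times over 30-s intervals, last minus first.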
# Tau FP inhib: qHTS for Inhibitors of Tau Fibril Formation, Fluorescence Polarization; Microtubule-associated protein tau (Homo sapiens), P10636; K18 P301L tau heparin fibrillization, Alexa594 FP, 6 h; Potency, µM (highest dose often 57.7 µM), usual class: inhibitors; 0.39% of 280,000 active; active means well fitted curve in the direction sought with a large enough effect; inconclusive means small, poorly fitted or top-dose-only effect, or another doubt; inactive means no such curve, though single readings can be large; an effect the other way counts as inactive or inconclusive; further: nearly all actives have a fitted effect of over 55% in size
# Target sequence (P10636 561-689 P618L limits assumed): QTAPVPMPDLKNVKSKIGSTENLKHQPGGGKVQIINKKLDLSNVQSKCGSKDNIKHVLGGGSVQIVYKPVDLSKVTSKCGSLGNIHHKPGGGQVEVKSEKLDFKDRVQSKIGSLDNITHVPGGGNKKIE
#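 K18 P301L tau (15 uM unlabeled/0.24 uM Alexa 594-labeled, final) + compound + heparin 20 uM final; 100 mM NaOAc pH 7; 6 hr 37 C; ThT 30 uM final added, 1 hr RT; FP ex 555/em 632 nm.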
# Tau fluor cs: Counterscreen qHTS for Inhibitors of Tau Fibril Formation, Fluorescence Polarization; tau K18 P301L Alexa594 fluorescence, heparin fibrillization; Potency, µM (series often up to 57.7 µM); 0.93% of 280,000 active; AID 1463, 2008; active means well fitted curve in the direction sought with a large enough effect; inconclusive means small, poorly fitted or top-dose-only effect, or another doubt; inactive means no such curve, though single readings can be large; an effect the other way counts as inactive or inconclusive; further: nearly all actives have a fitted effect of over 55% in size
#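 Human tau K18 P301L (15 uM unlabeled, 0.24 uM Alexa 594-labeled) in 100 mM sodium acetate pH 7 with 20 uM heparin, 6 hr at 37 C. ThT 30 uM added, 1 hr ambient; Alexa 594 FP and total fluorescence read at 555/632 nm.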
# Tau ThT inhib: qHTS for Inhibitors of Tau Fibril Formation, Thioflavin T Binding; Microtubule-associated protein tau (Homo sapiens), P10636; recombinant tau K18 P301L, heparin-induced fibrillization, ThT fluorescence; Potency, µM (top dose mostly 57.4 µM), hits mostly inhibitors; 2.1% of 270,000 active; AID 1460, 2008; active means well fitted curve in the direction sought with a large enough effect; inconclusive means small, poorly fitted or top-dose-only effect, or another doubt; inactive means no such curve, though single readings can be large; an effect the other way counts as inactive or inconclusive; further: nearly all actives have a fitted effect of over 55% in size
#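 Fibril formation assay: tau K18 P301L at 15 uM with trace Alexa 594 label, heparin inducer 20 uM, pH 7 sodium acetate buffer, 37 C for 6 hr; endpoint ThT signal.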
# JMJD2E inh: qHTS Assay for Inhibitors of Human Jumonji Domain Containing 2E (JMJD2E); Potency, µM (doses to about 57.1 µM), usual class: inhibitors; Lysine-specific demethylase 4E (Homo sapiens), B2RXH2; JMJD2E catalytic domain, FDH-coupled NADH fluorescence (FDH is formaldehyde dehydrogenase); 1.6% of 230,000 active; further: nearly all actives have a fitted effect of over 50% in size
# ALDH1A1 inh: qHTS Assay for Inhibitors of Aldehyde Dehydrogenase 1 (ALDH1A1); Aldehyde dehydrogenase 1A1 (Homo sapiens), P00352; Purified ALDH1A1, NADH fluorescence, propionaldehyde substrate; Potency, µM (titrated, usually from 75.3 µM), most hits filed as inhibitors; 7.3% of 220,000 active; AID 1030, 2008
# Hits are given with their value; 0 = inactive; ? = inconclusive; - = no result shown; [ ] = dose if it differs, or a comment. Unless noted, the call rests on the fitted dose curve; in most records, active means well fitted inhibition curve with a large enough effect (not every such curve was filed as active); inconclusive means small, poorly fitted or top-dose-only effect, or another doubt; inactive means no such curve, though single readings can be large or run the other way.
SMILES,HPGD block,Tau FP inhib,Tau fluor cs,Tau ThT inhib,JMJD2E inh,ALDH1A1 inh
CC(C)CC1(C(=O)NCC2CC2)C=CCN1C(=O)c1ccccc1 (stereo unspecified),17.8µM,0,0,0,0,25.1µM
CC1Cc2ccccc2N1C(=O)COc1ccc2c(c1)OCO2 (stereo unspecified),-,0,0,0,0,0
CC(=O)C(Sc1nc(N(C)C)nc(N(C)C)n1)C(=O)Nc1ccccc1 (stereo unspecified),-,0,0,?,0,0
CN(C)Cc1ccc(-c2cc3onc(-c4ccccc4)c3c(=O)n2C)cc1,0,-,-,-,-,0[13.5 µM]
CCN(CC)c1cc(C)c2cc(NC(=O)/C=C/c3ccc(C)cc3)ccc2n1,-,0,15.8µM[quencher],?,-,-
Cc1ccc(OCCSCc2nnc(NC(=O)Nc3cccc(Cl)c3)s2)cc1,0,16µM,?,0,0,0
CC(C)CCNC(=O)CCS(=O)(=O)c1cccc2nonc12,0,0,0,0,0,10µM
N#CC1=C(N)C(C#N)(C#N)C(c2ccc[nH]2)C2CCCC=C12 (stereo unspecified),0,?,?,14µM,?,?
CCCCn1c(O)c(N=NC(=O)c2ccncc2)c2cc(Br)ccc21,0,0,0,?,0,7.9µM
CCO[C@H]1OC(C(=O)N2CCOCC2)=C[C@@H](C2CC2)[C@@H]1CCCO,-,0,0,0,0,0
COc1cc(C2c3c(oc4ccccc4c3=O)C(=O)N2c2nnc(C(C)C)s2)cc(OC)c1OC (stereo unspecified),-,0,0,0,-,-
Cc1c(Cl)cccc1NC(=O)CC(c1ccc(F)cc1)N1Cc2ccccc2C1=O (stereo unspecified),-,0,0,0,-,-
CCOC(=O)c1c(NC(=O)CSc2n[nH]c(CNc3ccccc3)n2)sc(C)c1C,0,0,?,0,0,0
O=C1CC(SCCO)C(=O)N1c1ccccc1 (stereo unspecified),0,0,0,0,0,0
N#CCc1ccc(NC(=O)/C=C/c2ccc([N+](=O)[O-])o2)cc1,-,?,0,11µM,0,20µM
O=C(NCCC1=CCCCC1)c1ccc2c(c1)sc1nc(-c3ccc(F)cc3)cn12,-,0,0,0,-,-
COC(=O)c1ccc2nc(C)cc(Nc3cccc(Cl)c3C)c2c1,-,0,0,0,-,-
N#Cc1c(-c2ccncc2)c2c([nH]c1=S)CCCC2,22µM,0,0,?,0,?
COc1cc2oc(=O)c(Br)c(C)c2c(OC)c1OC,0,0,0,0,0,12.6µM
Cc1cc(/C=C2/NC(=O)NC2=O)c(C)n1-c1sc2c(c1C#N)CCCC2,17.8µM,0,?,?,?,12.6µM
C/C(=N\NC(=O)Cc1cccn1C)c1ccco1,-,0,0,?,?,-
CN(C)Cc1ccccc1-c1cc(NC2CC2)ncn1,0,0,0,0,0,0
Cc1ccc2c(c1)/C(=N/O)CCS2,0,0,0,0,0,0
O=C(CS(=O)c1ccc(C(F)(F)F)cc1[N+](=O)[O-])Oc1ccc(Cl)cc1 (stereo unspecified),0,?,?,22µM,0,0
CC(=O)c1ccc(-c2c(C)cc3oc(=O)cc(-c4ccccc4)c3c2C)cc1,?,0,0,0,-,0
CC1(C)O[C@H]2OC([C@H](O)CON3C(=O)c4ccccc4C3=O)[C@H](O)[C@H]2O1 (stereo partly specified),16µM,0,0,0,0,0
COc1ccccc1-c1ccnc2c(-c3ccc(Br)cc3)c(C)nn12,-,0,0,0,-,-
CCOc1ccc(/C=N/NC(=O)Nc2ccccc2)cc1,-,0,0,0,0,0

# Screening results: PubChem, National Center for Advancing Translational Sciences (NCATS)
